Assay [1] deals with Retinoic acid receptor alpha (Homo sapiens) (UniProt P10276). The assay can be described thus: ATG_DR5_RAR_CIS: Attagene CIS-FACTORIAL HepG2 Assay for human Retinoic Acid Receptor Alpha (RARE), DR5 submotif (AID 2282934). Particulars: HepG2 Attagene cis-factorial RARE DR5 reporter, mRNA; actives raise or lower the signal. The procedure, abridged: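 Read-out: DR5-driven reporter transcript measured by RT-PCR, 6-FAM primer extension, HpaI digest and capillary electrophoresis. Human HepG2 liver cells carry transiently transfected cis-element reporter constructs; dosing lasts 24 h. Gain or loss of signal fitted against DMSO baseline.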

In assay [2] the target is Hepatocyte nuclear factor 3-beta (Homo sapiens) (UniProt Q9Y261). The assay can be described thus: ATG_FoxA2_CIS: Attagene CIS-FACTORIAL HepG2 Assay for human Forkhead box A2 (FOXA2) (AID 2282942). Particulars: HepG2 cis-reporter transcription factor activity, 24 h; actives raise or lower the signal. The procedure, abridged: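 Endogenous transcription factor activity was read in HepG2 cells carrying transiently transfected cis-promoter reporter units. After 24 h dosing, reporter mRNA was quantified by RT-PCR and capillary electrophoresis, and values fitted bidirectionally versus DMSO.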

Assay [3] can be described thus: ATG_GRE_CIS: Attagene CIS-FACTORIAL HepG2 Assay for human Glucocorticoid Response Elements (GRE) (AID 2282947). Particulars: HepG2 GRE cis-reporter, Attagene multiplex mRNA; actives raise or lower the signal. The procedure, abridged: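 Read-out: fluorescent reporter-transcript fragments separated by capillary electrophoresis after RT-PCR. Transiently transfected HepG2 cells carrying cis-element-driven reporter units were dosed for 24 h; gain or loss of signal fitted against DMSO control.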

A short description of assay [4]: ATG_RORE_CIS: Attagene CIS-FACTORIAL HepG2 Assay for human RAR-related Orphan Receptor Element (RORE) (AID 2282959). Particulars: HepG2 Attagene cis-factorial RORE reporter, mRNA; actives raise or lower the signal. The procedure, abridged: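 Cells were HepG2 carrying transfected cis-regulated reporter constructs, dosed for 24 hours. Total RNA was reverse-transcribed and reporter cDNA amplified, fluorescently labeled and sized by capillary electrophoresis. Activity was fitted bidirectionally relative to DMSO.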

Assay [5] concerns the target Hepatocyte nuclear factor 4-alpha (Homo sapiens) (UniProt P41235). The assay can be described thus: ATG_HNF4a_TRANS: Attagene TRANS-FACTORIAL HepG2 Assay for human Hepatocyte Nuclear Factor 4 alpha (HNF4a) (AID 2282982; active means hit-call score of the fitted dose curve at least 0.9, where 1 is the maximum). Particulars: HepG2 HNF4a transactivation reporter, mRNA readout. A digest of the protocol:
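Transient MRTU transfection of HepG2, 24 h dosing. Readout: reporter mRNA via RT-PCR + capillary electrophoresis, fluorescence; activity fit upward relative to DMSO control.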

Assay [6] can be described thus: ATG_NFI_CIS: Attagene CIS-FACTORIAL HepG2 Assay for human Nuclear Factor I (NFI) (AID 2282989). Particulars: HepG2 cis-regulatory reporter, NFI response element transcription; actives raise or lower the signal. A digest of the protocol: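 Reporter transcripts were measured by RT-PCR with fluorescent primer extension and capillary electrophoresis 24 h post-treatment. HepG2 cells carried transiently transfected cis-regulated reporter constructs reporting endogenous factor activity; gain or loss fitted against DMSO baseline.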

A short description of assay [7]: ATG_PBREM_CIS: Attagene CIS-FACTORIAL HepG2 Assay for human Phenobarbital-responsive Enhancer Module (PBREM) (AID 2282955). To be noted: HepG2 PBREM cis-reporter, Attagene multiplexed transcription; actives raise or lower the signal. The procedure, abridged: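 Fluorescence of labelled reporter cDNA fragments, resolved by capillary electrophoresis, gives mRNA induction in transfected HepG2 cells treated for 24 h; DMSO serves as negative control and baseline.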

The nature of assay [8]: ATG_SREBP_CIS: Attagene CIS-FACTORIAL HepG2 Assay for human Sterol Regulatory Element Binding (SREBP) (AID 2282962). Particulars: HepG2 Attagene cis-factorial SREBP reporter, mRNA; actives raise or lower the signal. The procedure, abridged:
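Readout: fluorescent reporter-transcript peaks resolved by capillary electrophoresis after RT-PCR. Cells were human HepG2 carrying transfected cis-promoter reporter constructs, dosed for 24 h. Gain or loss of signal was fitted against DMSO controls.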

The nature of assay [9]: ATG_NF_kB_CIS: Attagene CIS-FACTORIAL HepG2 Assay for human Nuclear Factor Kappa B (NF-kB) (AID 2282991). To be noted: HepG2 Attagene cis-factorial NF-kB reporter mRNA; actives raise or lower the signal. A digest of the protocol:
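Endogenous transcription factor activity in HepG2 was captured via cis-regulated reporter constructs; after 24 h dosing, reporter mRNA was reverse-transcribed, amplified, fluorescently labelled and sized by capillary electrophoresis, with activity fitted bidirectionally relative to DMSO.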

Assay [10] addresses human Peroxisome Proliferator-activated Receptor alpha (PPARa), PPARA (gene 5465) (UniProt Q07869). As to the kind of experiment: ATG_PPARa_TRANS: Attagene TRANS-FACTORIAL HepG2 Assay for human Peroxisome Proliferator-activated Receptor alpha (PPARa) (AID 2283001; active means hit-call score of the fitted dose curve at least 0.9, where 1 is the maximum). The procedure, abridged:
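Transient HepG2 transfection, GAL4-UAS reporters, NR-Gal4 chimeras; 24 h compound exposure. Readout: reporter transcripts by RT-PCR, 6-FAM primer extension, HpaI digest, capillary electrophoresis. Positive direction vs DMSO baseline.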

The target of assay [11] is human Retinoid X Receptor beta (RXRb), RXRB (gene 6257) (UniProt P28702). As to the kind of experiment: ATG_RXRb_TRANS: Attagene TRANS-FACTORIAL HepG2 Assay for human Retinoid X Receptor beta (RXRb) (AID 2283013; active means hit-call score of the fitted dose curve at least 0.9, where 1 is the maximum). The procedure, abridged:
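After a 24 h incubation with test chemical, transfected HepG2 cells carrying NR-Gal4 fusions and GAL4-UAS reporter transcription units yield RNA whose reporter cDNA is FAM-labelled, HpaI-cut and sized by capillary electrophoresis; increases over DMSO are scored.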

For assay [12], the target named is Cellular tumor antigen p53 (Homo sapiens) (UniProt P04637). As to the kind of experiment: TOX21_p53_BLA_p2_ratio: Tox21 HCT-116 p53 Agonism Beta-lactamase Assay, Ratio, Phase 2 (AID 2283592; active means hit-call score of the fitted dose curve at least 0.9, where 1 is the maximum). A digest of the protocol: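 DMSO-normalized, positive-direction endpoint derived from the 460 nm/530 nm FRET ratio in HCT116 p53 beta-lactamase reporter cells exposed 16 h at 37C and loaded with CCF4-AM for 2 h.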

The nature of assay [13]: ATG_FoxO_CIS: Attagene CIS-FACTORIAL HepG2 Assay for human Forkhead box O (FoxO) (AID 2282943). To be noted: HepG2 Attagene cis-reporter, FoxO element, mRNA; actives raise or lower the signal. A digest of the protocol:
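Read-out: fluorescence of 6-FAM-labelled reporter cDNA fragments resolved by capillary electrophoresis. Transiently transfected HepG2 cells were dosed for 24 h; activity fitted in both directions relative to DMSO controls.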

Assay [14] can be described thus: ATG_M_32_TRANS: Attagene TRANS-FACTORIAL HepG2 Assay for M32 Transcription Factor (Internal Marker) (AID 2282984; active means hit-call score of the fitted dose curve at least 0.9, where 1 is the maximum;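 further: transcript level of a background control reporter unit measured by RT-PCR and capillary electrophoresis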). Particulars: HepG2 Attagene TRANS M32 internal marker reporter. A digest of the protocol: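 Read-out: fluorescent reporter cDNA fragments resolved by capillary electrophoresis after RT-PCR of total RNA. Transfected HepG2 cells were exposed to chemical for 24 h. Activity scored in the positive direction relative to DMSO.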

Assay [15] concerns the target Cellular tumor antigen p53 (Homo sapiens) (UniProt P04637). The assay can be described thus: TOX21_p53_BLA_p3_ratio: Tox21 HCT-116 p53 Agonism Beta-lactamase Assay, Ratio, Phase 3 (AID 2283596; active means hit-call score of the fitted dose curve at least 0.9, where 1 is the maximum). A digest of the protocol: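 Cells were seeded at 4000/well, rested 5 h at 37C, then dosed with DMSO compound solutions (217-fold dilution) for 16 h. CCF4-AM substrate was loaded for 2 h at room temperature, and the 460/530 nm emission ratio was fitted for gain of signal versus DMSO.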

Assay [16] can be described thus: TOX21_p53_BLA_p2_viability: Viability Assessment in the Tox21 HCT-116 p53 Agonism Beta-lactamase Assay, Phase 2 (AID 2283591; active means hit-call score of the fitted dose curve at least 0.9, where 1 is the maximum;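 further: compound exposure lasted 16 h at 37 °C; actives lower the ATP signal meaning cytotoxicity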). A digest of the protocol: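 HCT116 p53-bla cells, 4000/well, dosed after 5 h plating (217-fold dilution of DMSO stocks) and incubated 16 h at 37C. Viability taken as cellular ATP by CellTiter-Glo luminescence after 30 min RT; signal loss marks cytotoxicity.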

Assay [17] in a line: TOX21_p53_BLA_p3_viability: Viability Assessment in the Tox21 HCT-116 p53 Agonism Beta-lactamase Assay, Phase 3 (AID 2283593; active means hit-call score of the fitted dose curve at least 0.9, where 1 is the maximum;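 further: cells exposed to compound for 16 h before reading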). A digest of the protocol: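 HCT116 cells, 4000/well, dosed 5 h after plating by pin transfer (217-fold dilution from DMSO stock) and incubated 16 h at 37C, 5% CO2. Viability read as ATP luminescence with CellTiter-Glo after 30 min at room temperature.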

Assay [18] deals with Cellular tumor antigen p53 (Homo sapiens) (UniProt P04637). The assay can be described thus: TOX21_p53_BLA_p5_ratio: Tox21 HCT-116 p53 Agonism Beta-lactamase Assay, Ratio, Phase 5 (AID 2283599; active means hit-call score of the fitted dose curve at least 0.9, where 1 is the maximum). A digest of the protocol: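 HCT-116 p53-bla cells (4000/well) plated 5 h, dosed with compound (217-fold DMSO dilution) for 16 h at 37 C; CCF4-AM substrate 2 h at room temperature. Activity is the 460/530 nm emission ratio (405 nm excitation), fitted in gain-of-signal direction versus DMSO.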

Assay [19] has the same target. The assay can be described thus: TOX21_p53_BLA_p4_ratio: Tox21 HCT-116 p53 Agonism Beta-lactamase Assay, Ratio, Phase 4 (AID 2283601; active means hit-call score of the fitted dose curve at least 0.9, where 1 is the maximum). The procedure, abridged: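 HCT-116 p53 beta-lactamase reporter cells (4000/well) preincubated 5 h, then compound (217-fold dilution of DMSO stock) for 16 h at 37C. CCF4-AM substrate added 2 h at room temperature; 460/530 nm emission ratio fitted upward versus DMSO.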

Molecules are shown by their SMILES. Results filed as inconclusive are left out. Calls of active or inactive are those of the source. How the source made its calls, unless noted: active means hit-call score of the fitted dose curve at least 0.9, where 1 is the maximum; inactive means score below 0.9.

Sequence of Hepatocyte nuclear factor 4-alpha (Homo sapiens) (P41235 whole entry, looked up): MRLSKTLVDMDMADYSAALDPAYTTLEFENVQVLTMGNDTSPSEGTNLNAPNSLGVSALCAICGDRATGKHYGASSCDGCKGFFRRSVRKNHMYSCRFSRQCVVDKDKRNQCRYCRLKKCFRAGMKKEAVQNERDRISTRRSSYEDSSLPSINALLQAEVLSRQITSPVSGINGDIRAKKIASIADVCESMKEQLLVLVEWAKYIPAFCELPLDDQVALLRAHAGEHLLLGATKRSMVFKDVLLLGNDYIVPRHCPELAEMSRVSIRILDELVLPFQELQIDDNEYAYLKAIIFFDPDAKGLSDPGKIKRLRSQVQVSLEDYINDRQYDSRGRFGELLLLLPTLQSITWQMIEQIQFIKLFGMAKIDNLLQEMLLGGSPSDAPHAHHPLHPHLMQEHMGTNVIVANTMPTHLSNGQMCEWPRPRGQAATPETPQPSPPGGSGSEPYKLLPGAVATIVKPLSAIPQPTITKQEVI
Sequence of human Retinoid X Receptor beta (RXRb), RXRB (gene 6257) (P28702 whole entry, looked up, the tested form may be a part): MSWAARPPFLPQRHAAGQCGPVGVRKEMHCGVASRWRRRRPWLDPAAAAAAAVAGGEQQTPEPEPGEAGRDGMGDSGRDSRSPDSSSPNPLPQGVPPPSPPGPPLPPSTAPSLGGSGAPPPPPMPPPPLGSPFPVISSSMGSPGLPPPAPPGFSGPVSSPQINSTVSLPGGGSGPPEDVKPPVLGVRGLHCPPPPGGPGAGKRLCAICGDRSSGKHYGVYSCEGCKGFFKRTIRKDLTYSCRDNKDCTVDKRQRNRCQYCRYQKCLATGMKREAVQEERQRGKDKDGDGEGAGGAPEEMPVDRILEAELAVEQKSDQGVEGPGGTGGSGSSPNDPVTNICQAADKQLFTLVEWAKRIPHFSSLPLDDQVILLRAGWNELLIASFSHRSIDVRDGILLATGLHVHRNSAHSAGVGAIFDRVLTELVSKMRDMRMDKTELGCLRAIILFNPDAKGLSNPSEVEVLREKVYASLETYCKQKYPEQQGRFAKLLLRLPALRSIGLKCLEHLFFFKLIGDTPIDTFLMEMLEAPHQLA
Sequence of Cellular tumor antigen p53 (Homo sapiens) (P04637 whole entry, looked up): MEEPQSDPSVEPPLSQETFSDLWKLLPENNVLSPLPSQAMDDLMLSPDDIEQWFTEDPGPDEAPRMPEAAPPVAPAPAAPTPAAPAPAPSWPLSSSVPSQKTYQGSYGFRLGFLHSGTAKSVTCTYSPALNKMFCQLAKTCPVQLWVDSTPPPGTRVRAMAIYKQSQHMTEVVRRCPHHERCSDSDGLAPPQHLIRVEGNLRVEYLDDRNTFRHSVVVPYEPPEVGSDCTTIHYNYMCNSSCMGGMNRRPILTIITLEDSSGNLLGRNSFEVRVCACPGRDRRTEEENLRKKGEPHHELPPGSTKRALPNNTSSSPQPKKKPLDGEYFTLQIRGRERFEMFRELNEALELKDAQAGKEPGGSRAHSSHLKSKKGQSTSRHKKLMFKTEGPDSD
Sequence of Hepatocyte nuclear factor 3-beta (Homo sapiens) (Q9Y261 whole entry, looked up): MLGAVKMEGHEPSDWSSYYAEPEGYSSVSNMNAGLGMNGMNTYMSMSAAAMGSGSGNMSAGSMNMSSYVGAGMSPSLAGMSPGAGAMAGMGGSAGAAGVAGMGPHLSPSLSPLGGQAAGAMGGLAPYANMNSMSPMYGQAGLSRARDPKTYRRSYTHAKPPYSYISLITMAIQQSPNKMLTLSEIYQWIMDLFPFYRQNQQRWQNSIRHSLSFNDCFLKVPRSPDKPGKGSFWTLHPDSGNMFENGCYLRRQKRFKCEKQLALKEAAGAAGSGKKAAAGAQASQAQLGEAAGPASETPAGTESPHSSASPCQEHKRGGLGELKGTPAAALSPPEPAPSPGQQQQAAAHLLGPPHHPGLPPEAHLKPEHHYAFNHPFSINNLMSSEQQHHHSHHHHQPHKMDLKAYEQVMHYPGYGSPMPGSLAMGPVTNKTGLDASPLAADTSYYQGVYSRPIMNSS
Sequence of Retinoic acid receptor alpha (Homo sapiens) (P10276 whole entry, looked up): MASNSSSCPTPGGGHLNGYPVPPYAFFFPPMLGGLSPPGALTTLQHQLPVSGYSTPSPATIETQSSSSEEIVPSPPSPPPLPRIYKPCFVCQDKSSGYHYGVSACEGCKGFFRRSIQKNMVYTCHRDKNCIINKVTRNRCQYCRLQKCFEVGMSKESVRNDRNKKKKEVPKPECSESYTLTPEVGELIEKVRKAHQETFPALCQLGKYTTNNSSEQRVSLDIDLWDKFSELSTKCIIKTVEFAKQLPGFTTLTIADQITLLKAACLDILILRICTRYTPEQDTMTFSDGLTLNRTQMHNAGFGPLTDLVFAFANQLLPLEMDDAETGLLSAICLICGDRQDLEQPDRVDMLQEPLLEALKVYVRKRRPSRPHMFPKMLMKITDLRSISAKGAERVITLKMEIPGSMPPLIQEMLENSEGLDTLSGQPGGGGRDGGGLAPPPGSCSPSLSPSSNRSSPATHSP
Sequence of human Peroxisome Proliferator-activated Receptor alpha (PPARa), PPARA (gene 5465) (Q07869 whole entry, looked up, the tested form may be a part): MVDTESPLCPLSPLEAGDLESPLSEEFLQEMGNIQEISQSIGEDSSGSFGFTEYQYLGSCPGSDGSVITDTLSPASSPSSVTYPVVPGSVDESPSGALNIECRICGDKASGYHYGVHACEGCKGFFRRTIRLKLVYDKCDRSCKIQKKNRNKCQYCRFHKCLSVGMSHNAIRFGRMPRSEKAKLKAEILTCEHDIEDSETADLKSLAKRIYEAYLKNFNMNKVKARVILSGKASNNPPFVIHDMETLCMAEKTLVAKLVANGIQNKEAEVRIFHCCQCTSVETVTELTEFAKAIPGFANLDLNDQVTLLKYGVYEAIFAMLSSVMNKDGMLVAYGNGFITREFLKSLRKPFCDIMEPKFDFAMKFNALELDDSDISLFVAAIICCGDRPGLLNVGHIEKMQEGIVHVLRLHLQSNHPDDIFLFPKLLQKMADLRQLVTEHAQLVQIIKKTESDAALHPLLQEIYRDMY

Take `CC(=O)Nc1c(I)c(NC(C)=O)c(I)c(C(=O)O)c1I`: the molecule was called inactive in assay [1], in assay [2], in [3], in assay [4], in assay [5] and in [6].

With `[O-][n+]1ccc(Cl)cc1`, the molecule was classed as inactive in [1], in [2], in [3], in assay [7], in [4] and in [8]. In addition, the call in [5], in assay [6], in assay [9], in [10], in [11] and in [12] was inactive.

Consider `CCCCCCCC#N`, for which the molecule was called inactive in assay [1], in assay [2], in assay [3], in assay [8], in assay [5] and in assay [6]. In addition, the molecule was called inactive in [9].

Take `CC=CC(=O)O`: the outcome in assay [1], in [2], in assay [13], in assay [3], in assay [4] and in assay [8] was inactive. For the same molecule, the molecule was called inactive in [5], in assay [14], in assay [6] and in assay [9].

One may read the AC50 as the concentration at which the activity in the assay is half-maximal. Turning to `CCOc1ccc2c(c1)C(C)CC(C)(C)N2` (stereo unspecified), the call in assay [1], in [3], in assay [7], in assay [4], in [8] and in [6] was inactive. Further, the molecule was called inactive in assay [9]. The AC50 in [11] was 37.7 µM (active).

On to `CCC(C)NC(N)=O` (stereo unspecified), for which the molecule was called inactive in [2], in assay [13], in assay [7], in assay [4], in assay [14] and in assay [9]. Further, the outcome in [12] and in [15] was inactive.

Take `c1ccc2c(c1)Oc1ccccc1S2`: the molecule was classed as inactive in [2], in assay [3], in assay [7], in assay [4], in [14] and in assay [9]. For the same molecule, the result in [10], in assay [11], in assay [16], in assay [12], in assay [17] and in assay [18] was inactive. Moreover, in assay [19], the result was inactive. The results for the AC50 in assay [8] and in assay [6] were 146 µM (active) and 140 µM (active), respectively.

Values taken from PubChem BioAssay (EPA / NIEHS).
